Experimental data from PubChem BioAssay AID1159580 (chemical genetic matrix, 2015).
About 2,000 (36%) of roughly 5,500 compounds were called active. Another 18% or so got no clear call; they are omitted. Rule as the data show it: active = normalized growth mostly below about 0.91 (no sharp cut-off); inconclusive = no clear call, values can overlap the other calls; inactive = mostly above about 0.92. The list shows a part of the results.

Assay: chemical genetic growth profiling, strain panel (AID 1159580);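 also: tested at 20 µM; growth read once vehicle control cultures reached saturation at 30 °C; 1 = growth at the plate median or of vehicle wells; lower values mean less growth of the strain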
Conditions: S. cerevisiae deletion strains, growth OD

Measured: normalized growth

CN(C)C=Nc1nnc(Sc2nc3c(Cl)cc(Cl)cc3s2)s1
inactive: locus YAR019C, strain CDC15, hits give low values 0.959 | locus YBL105C, strain PKC1, hits give low values 0.969 | locus YBR135W, strain CKS1, hits give low values 0.973 | locus YBR136W, strain MEC1, hits give low values 0.968 | locus YBR160W, strain CDC28, hits give low values 0.977 | locus YDL017W, strain CDC7, hits give low values 0.976 | locus YDL028C, strain MPS1, hits give low values 0.975 | locus YDL101C, strain DUN1, hits give low values 0.972 | locus YDL108W, strain KIN28, hits give low values 0.976 | locus YDL132W, strain cdc53, hits give low values 0.964 | locus YDL214C, strain PRR2, hits give low values 0.97 | locus YDR052C, strain DBF4, hits give low values 0.972 | locus YDR054C, strain cdc34, hits give low values 0.954 | locus YDR226W, strain ADK1, hits give low values 0.961 | locus YDR477W, strain SNF1, hits give low values 0.944 | locus YER123W, strain YCK3, hits give low values 0.953 | locus YER133W, strain GLC7, hits give low values 0.925 | locus YFL009W, strain cdc4, hits give low values 0.963 | locus YFL029C, strain CAK1, hits give low values 0.959 | locus YFR003C, strain YPI1, hits give low values 0.973 | locus YFR019W, strain FAB1, hits give low values 0.975 | locus YFR028C, strain CDC14, hits give low values 0.969 | locus YGR040W, strain KSS1, hits give low values 0.943 | locus YGR052W, strain FMP48, hits give low values 1 | locus YGR092W, strain DBF2, hits give low values 0.929 | locus YHR030C, strain SLT2, hits give low values 1.11 | locus YHR079C, strain IRE1, hits give low values 0.946 | locus YHR082C, strain KSP1, hits give low values 1.07 | locus YHR205W, strain SCH9, hits give low values 1.01 | locus YIL147C, strain SLN1, hits give low values 0.964 | locus YJL095W, strain BCK1, hits give low values 0.937 | locus YJL128C, strain PBS2, hits give low values 0.944 | locus YJL157C, strain FAR1, hits give low values 0.941 | locus YJR016C, strain ILV3, hits give low values 0.967 | locus YJR066W, strain TOR1 (second series), hits give low values 0.924 | locus YJR066W, strain TOR1, hits give low values 1.01 | locus YKL048C, strain ELM1, hits give low values 1.01 | locus YKL067W, strain YNK1, hits give low values 0.958 | locus YKL101W, strain HSL1, hits give low values 1.01 | locus YKL193C, strain SDS22, hits give low values 0.968 | locus YKL203C, strain TOR2, hits give low values 0.96 | locus YLR113W, strain HOG1, hits give low values 0.964 | locus YLR133W, strain CKI1, hits give low values 0.968 | locus YLR403W, strain SFP1, hits give low values 0.924 | locus YML070W, strain DAK1, hits give low values 0.98 | locus YMR001C, strain CDC5, hits give low values 0.969 | locus YMR205C, strain PFK2 (second series), hits give low values 0.99 | locus YMR277W, strain FCP1, hits give low values 0.962 | locus YNL006W, strain LST8, hits give low values 0.969 | locus YNL020C, strain ARK1, hits give low values 0.966 | locus YNL161W, strain CBK1, hits give low values 0.967 | locus YNL183C, strain NPR1, hits give low values 0.995 | locus YNL207W, strain RIO2, hits give low values 0.959 | locus YNL222W, strain SSU72, hits give low values 0.97 | locus YNL307C, strain MCK1 (second series), hits give low values 0.979 | locus YOL078W, strain AVO1, hits give low values 0.973 | locus YOL136C, strain PFK27, hits give low values 0.984 | locus YOR061W, strain CKA2, hits give low values 0.944 | locus YOR119C, strain RIO1, hits give low values 1 | locus YOR231W, strain MKK1, hits give low values 0.954 | locus YOR329C, strain SCD5, hits give low values 0.968 | locus YPL031C, strain PHO85, hits give low values 0.9 | locus YPL153C, strain RAD53, hits give low values 0.913 | locus YPL204W, strain HRR25, hits give low values 0.903 | locus YPL209C, strain IPL1, hits give low values 0.975 | locus YPL256C, strain CLN2, hits give low values 1.1 | locus YPR025C, strain CCL1, hits give low values 0.971 | locus YPR106W, strain ISR1, hits give low values 0.98 | locus YPR111W, strain DBF20, hits give low values 0.957 | strain NNK1, hits give low values 0.974 | strain TSCII, hits give low values 0.957
